High-throughput results deposited in PubChem BioAssay by National Center for Advancing Translational Sciences (NCATS).
KB-3-1 tox – kills parental KB-3-1 adenocarcinoma cells; AID 1347075; 1.4% of 400,000 active; KB-3-1 viability, CellTiter-Glo ATP luminescence, 72 h; Potency, µM (titrated, usually from 46.1 µM), usual class: cytotoxic; further: on the % scale 0 is the no-effect control and ±100 the full control effect; nearly all actives have a fitted effect of over 60% in size
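Cells are dispensed, compounds pinned in, plates held at 37 °C for 72 h, then CellTiter-Glo is added and luminescence read after 10 minutes. Cell line: parental KB-3-1 in phenol-red-free DMEM, 10% FBS.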
KB-V1 cytotox – kills drug-selected multidrug resistant KB-V1 cells; KB-V1 MDR cells viability, CellTiter-Glo, 72 h; Potency, µM (highest dose often 46.1 µM), most hits filed as cytotoxic; 3.4% of 400,000 active; AID 1347076; further: on the % scale 0 is the no-effect control and ±100 the full control effect; nearly all actives have a fitted effect of over 60% in size
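Luminescent ATP read-out (CellTiter-Glo, 10 min) measures survival of drug-selected KB-V1 MDR cells after 72 h, 37 degrees C compound exposure. Medium: phenol-red-free DMEM, 10% FBS. Values from fitted concentration-response curves.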
SW480 rerep – DNA re-replication induction in SW480 cells; SW480 DNA re-replication, Hoechst DNA content imaging, 48 h; Potency, µM (doses to about 46.1 µM), for inactives: at the top dose re-replication activation, usual class: activators; 1.8% of 340,000 active; further: % of control where 0% means no effect; nearly all actives have a fitted effect of over 55% in size
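Treated cells incubate 48 hr (37 C, 5% CO2), are stained 40 min with Hoechst, and nuclear fluorescence is enumerated; a rise in nuclei with high DNA signal marks re-replication.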
ELG1 DNA repair – ELG1-dependent DNA repair inhibition | HEK293T ELG1-luciferase reporter, luminescence, 16 h; DNA damage induced by 5-fluorouridine | Potency, µM (titrated, usually from 46.1 µM), for the others: at the top dose activity change, negative = inhibition, actives largely listed as inhibitors | 2.3% of 330,000 active; further: on the % scale 0 is the no-effect control and ±100 the full control effect; nearly all actives have a fitted effect of over 55% in size
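DMSO vehicle served as the neutral condition. Each well held 2,000 cells given 5-fluorouridine plus compound; after 16 hr at 37 °C/5% CO2, ONE-Glo was added and luciferase measured 30 min later.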
MCF10A rereplic – inducers of DNA re-replication in MCF 10A breast cells. MCF 10A DNA re-replication, Hoechst nuclear intensity, 48 h. Potency, µM (series often up to 46.1 µM), for inactives: at the top dose activity, positive = re-replication, usual class: activators. 2.9% of 350,000 active; further: % of control where 0% means no effect; nearly all actives have a fitted effect of over 50% in size
Active calls of the source: *; i = inactive; ? = inconclusive; · = no result given; [ ] = remark or other dose. Shown are actives, neighbours in structure and some others; about 8.1% of the full set was active somewhere. The call rests on the fitted dose curve; in most records, active means well fitted curve in the direction sought with a large enough effect; inconclusive means small, poorly fitted or top-dose-only effect, or another doubt; inactive means no such curve, though single readings can be large; an effect the other way counts as inactive or inconclusive. Potency means the concentration at half of the fitted maximal effect.

SMILES	KB-3-1 tox	KB-V1 cytotox	SW480 rerep	ELG1 DNA repair	MCF10A rereplic
O=C1/C(=C/Nc2ccc3c(c2)OCO3)CCc2ccccc21	?	23.1µM*	?	?	?
CSc1cc(-c2ccccc2)n(C)c(=O)c1C#N	i	?	-5.0%	1.4%	?
COc1ccc(NC(=O)C2(C)CCCN(C(C)=O)C2)cc1F (stereo not given)	i	i	·	·	·
COc1ccc(/C=C/C(=O)c2ccc(O)cc2)cc1CN1CCOCC1	16.4µM*	?	?	-31.1%	?
COc1ccc(CCNC(=O)COc2ccc(N(C)S(=O)(=O)c3ccc(C)cc3)cc2)cc1OC	i	i	-5.5%	20.6µM*	10.3%
COc1ccc(C2=NOC(C(=O)Nc3ccc(C(C)=O)cc3)C2)cc1OC (stereo not given)	i	14.6µM*	-8.4%	?	16.8%
COc1cc2c(cc1OC)C(C)N(C(=O)c1nccnc1C(=O)O)CC2 (stereo not given)	i	i	0.9%	-4.0%	-1.4%
COc1ccc(-c2cc(=O)c3ccc(O)cc3o2)cc1	i	i	6.7%	·	18.6%
Cc1ccccc1NC(=O)c1cccc(N2C(=O)C3C4CC(C(Br)C4Br)C3C2=O)c1 (stereo not given)	i	i	?	-1.5%	-0.8%
Nc1c(Cl)ncnc1NCc1cccnc1	i	i	3.0%	-14.7%	5.2%
Cc1ccc(N2C(=O)CSC23C(=O)N(CC(=O)NC2CCCCC2)c2ccccc23)cc1 (stereo not given)	i	18.4µM*	·	·	·
CCOC(=O)c1[nH]cnc1C(=O)Nc1ccc(F)cc1	i	i	-6.2%	9.1%	-7.0%
CC(C)C[C@@H](CN1CCCC1CN1C(=S)NC[C@@H]1Cc1ccc(O)cc1)N1C[C@H](Cc2ccc(O)cc2)N(CC2CCCCC2)C1=S (stereo not given in full)	?	?	?	·	7.31µM*
Cc1ccccc1NC(=S)NCc1cccn1C	i	i	-6.8%	-7.1%	5.2%
O=[N+]([O-])c1ccc2c(c1)C=CC2	i	i	·	·	·
N#CC1=C(N)Oc2cc(N)ccc2C1c1cccc(Br)c1 (stereo not given)	8.2µM*	?	?	-24.8%	1.64µM*
CCCN(CCC)S(=O)(=O)c1ccc(N2CCCCS2(=O)=O)cc1	i	i	·	·	·
O=S(=O)(c1ccc(Nc2ccc(-c3ccc4c(c3)OCCO4)nn2)cc1)N1CCCC1	i	?	-7.5%	?	-0.4%
N#C/C(=N\Nc1ccc(Cl)cc1)C(=O)c1ccsc1	?	?	?	2.31µM*	?
COc1ccccc1COCC(O)CNCCc1ccc(C(F)(F)F)cc1 (stereo not given)	i	i	?	-3.6%	12.3%
OC[C@@H](O)C(O[C@@H]1O[C@@H](CO)[C@H](O)[C@H](O)[C@H]1O)[C@H](O)[C@@H](O)CO (stereo not given in full)	·	·	-3.1%	·	3.1%
COc1ccc(C(=O)C2CCCN(Cc3c(F)ccc(F)c3F)C2)c(OC)c1 (stereo not given)	i	?	-9.5%	-8.6%	3.2%
Cc1ccc2[nH]c3c(=O)n(CC(=O)N(C)c4cc(Cl)ccc4C)ncc3c2c1	i	i	·	·	·
Cn1c(=O)c2cc(NC(=O)CCc3ccc4c(c3)OCO4)ccc2n1Cc1ccc(F)cc1	?	i	·	·	·
COc1cc(NC(=O)c2ccc([N+](=O)[O-])o2)ccc1NC(=O)c1cccs1	?	i	6.51µM*	14.0%	?
SMILES	KB-3-1 tox	KB-V1 cytotox	SW480 rerep	ELG1 DNA repair	MCF10A rereplic
CCOC(=O)c1c(S(=O)(=O)NCC(=O)N2CCN(c3cccc(Cl)c3)CC2)c(C)n(C)c1C	i	i	·	·	·
CCNC(=S)Nc1ccc(C)c(S(=O)(=O)Nc2ccccc2OC)c1	i	i	-3.5%	0.0%	16.7%
O=C(N/N=C/c1cccs1)c1n[nH]c2c1CCC2	5.8µM*	?	11.6µM*	?	8.2µM*
CCOc1ccc2nc(NCCNC(=S)NCCCN(C)C)c(C#N)cc2c1	i	i	16.4µM*	-2.5%	11.6µM*
COCc1cccc(NC(=O)Cc2cccc3ccccc23)c1	i	i	-12.5%	-3.4%	6.1%
Cc1cc(C(=O)OCC(=O)NC(=O)C2CCCCC2)ccc1[N+](=O)[O-]	i	i	·	·	·
COc1cccc(NC(=O)Cn2c(=O)n(Cc3ccco3)c(=O)c3cc(OC)c(OC)cc32)c1	i	i	·	·	·
O=C1NC(c2cccc3ccccc23)Nc2ccccc21 (stereo not given)	0.411µM*	0.651µM*	?	·	0.92µM*
CCOc1ccc(NC(=O)c2cccc(N3CCCS3(=O)=O)c2)cc1	i	i	·	·	·
N#CC1(c2ccccc2)CCN(S(=O)(=O)c2ccc(OC(F)(F)F)cc2)CC1	i	?	-0.2%	?	15.9%
COC(=O)c1ccccc1-c1ccc(C(c2c(C)[nH][nH]c2=O)c2c(C)[nH][nH]c2=O)o1	?	?	25.5%	-2.6%	14.1µM*
N#CNC(=Nc1ccc(F)cc1)SCc1ccccc1	i	i	3.66µM*	16.0%	?
COc1ccc(OCCN2CCN(S(=O)(=O)c3ccccc3C(F)(F)F)CC2)cc1	?	2.31µM*	-4.9%	?	-0.5%
CC(=O)n1cc([C@H]2C=C(C(=O)Nc3ccccc3)O[C@@H](OCc3ccc(CO)cc3)C2)c2ccccc21	i	?	16.5%[9.22 µM]	9.2µM*	?
O=C1CCCN2N=C(SCC(=O)Nc3ccc([N+](=O)[O-])cc3)SC2=N1	i	i	2.91µM*	-0.9%	5.17µM*
COc1ccc(CN(C(=O)Cc2cccs2)C(C(=O)NC2CCCC2)c2ccncc2)cc1 (stereo not given)	i	i	4.1%	0.0%	2.7%
O=C(O)CCSc1nnc(CNc2ccc(Cl)cc2)n1Cc1ccccc1	i	i	0.231µM*	-8.7%	1.5%
Cc1ccc(NC(=O)C(=O)NCCN2CCN(Cc3ccc([N+](=O)[O-])cc3)CC2)cc1	i	2.91µM*	?	?	-6.4%
N#CC1=C(N)Oc2cc(N)ccc2C1c1ccccc1F (stereo not given)	?	7.31µM*	18.4µM*	-15.3%	18.4µM*
COc1ccc(OC)c(NC(=O)CN(c2ccc(C)cc2)S(=O)(=O)c2c(C)noc2C)c1	?	?	9.2%[9.22 µM]	?	-2.8%
COc1ccc(N/N=C(\C=N\O)C(=O)c2ccc(OC)cc2)cc1	?	i	?	?	6.51µM*
Oc1cc(Nc2ccccc2)cc2cccnc12	?	?	18.2%	-2.3%	?
O=C(NC(=S)Nc1ncc(Br)cc1Br)c1ccccc1	i	i	-1.4%	?	4.7%
